Measured values reported in PubChem BioAssay (NCATS).
Records with an inconclusive call do not appear. A call without a number means that no potency is given here. Calls of active or inactive are those of the source. The call rests on the fitted dose curve; in most records, active means well fitted cell-killing curve with a large enough effect; inconclusive means small, poorly fitted or top-dose-only effect, or effect the other way; inactive means no such curve, though single readings can be large or run the other way.

Experiment: Quantitative High-Throughput drug screen in 47 multiple myeloma cell lines against the NCATS MIPE library collection: RPMI8226_ATCC cell viability assay (AID 1919871); further: nearly all actives have a fitted effect of over 30% in size
Conditions: RPMI8226 myeloma viability, CellTiter-Glo ATP luminescence, 48 h; series mostly up to 45.8 µM
Excerpt: PI: Beverly A. Mock Ph.D.
Laboratory of Cancer Biology and Genetics,
Center for Cancer Research, National Cancer Institute,
National Institute of Health, Bethesda, Maryland
Drug resistance and disease progression are common in multiple myeloma (MM) patients, underscoring the need for new therapeutic combinations. […] We hypothesized that effective combinations would reduce MYC expression and enhance p16 activity. […] These preclinical data identify potentially useful drug combinations for evaluation in drug-resistant MM and reveal potential mechanisms of combined drug sensitivity.
Described herein is the primary MIPE qHTS used to cherrypick compounds. Validated compounds were then further tested for potential synergistic activiy.
[1] Peat TJ, Gaikwad SM, Dubois W, Gyabaah-Kessie N, Zhang S, Gorjifard S, Phyo Z, Andres M, Hughitt VK, Simpson RM, Miller MA, Girvin AT, Taylor A, Williams D, D'Antonio N, Zhang Y, Rajagopalan A, Flietner E, Wilson K, Zhang X, Shinn P, Klumpp-Thomas C, McKnight C, Itkin Z, Chen L, Kazandijian D, Zhang J, Michalowski AM, Simmons JK, Keats J, Thomas CJ, Mock BA. Drug combinations identified by high-throughput screening promote cell cycle transition and upregulate Smad pathways in myeloma. Cancer Lett. 2023 Aug 1;568:216284. doi: 10.1016/j.canlet.2023.216284. Epub 2023 Jun 24. PMID: 37356470; PMCID: PMC10408729.
SEQUENCE No. (e.g., 1, 2, 3, etc.); […] (e.g., Cells, Incubation, Reagent, etc.); VALUE and DESCRIPTION.
1; Cells; 5 uL; white, solid bottom 1536-well Greiner assay plate.
2; Compounds; 23 nL; Kalypsis pin tool (Wako USA) equipped with a 1536-well pin head to transfer to the assay plates.
3; Incubation; 48 hours; 37C incubation.
4; Reagent;5uL; CellTiter Glo (Promega).
5; Detector; 425V; Luminescence; Viewlux PerkinElmer.
NOTES (numbers refer to Sequence numbers above)
1. The cell-based screening methods employed in this study were like those previously published. Briefly, the corresponding myeloma cell lines were screened in 1,536-well plates with 500 cells, 5-uL per well for inhibition of cell viability (assessed by measuring ATP levels with CellTiterGlo).
2. NCATS MIPE 4.0 library of approved and investigational drugs were added using the Kalypsis pin tool. Wells treated with DMSO only for 100% viability and media only for 0% viability were used as controls.
3. The assay plates were covered and incubated for 48 hours in a 37C, 5% CO2 incubator with controlled humidity.
4. After 48 hours, CellTilter-GloTM luminescent substrate mix (Promega) reagent was added to the assay plate and plates we incubated for 5 min at room temperature.
5. Signal was measured as median relative luminescence units on a ViewLux (PerkinElmer) multiplate reader.
[1] Heske CM, Davis MI, Baumgart JT, Wilson K, Gormally MV, Chen L, Zhang X, Ceribelli M, Duveau DY, Guha R, Ferrer M, Arnaldez FI, Ji J, Tran HL, Zhang Y, Mendoza A, Helman LJ, Thomas CJ. Matrix Screen Identifies Synergistic Combination of PARP Inhibitors and Nicotinamide Phosphoribosyltransferase (NAMPT) Inhibitors in Ewing Sarcoma. Clin Cancer Res. 2017 Dec 1;23(23):7301-7311. doi: 10.1158/1078-0432.CCR-17-1121. Epub 2017 Sep 12. PMID: 28899971; PMCID: PMC6636827.
Potency means the concentration at half of the fitted maximal effect.

Structure (SMILES) | Potency
COc1cc2nc(-c3ccc(N4CCN(C)CC4)cc3)nc(NCCN3CCOCC3)c2cc1OC | 0.0833 µM (active)
COc1ccc(-c2coc3cc(O)ccc3c2=O)cc1 | inactive
CC[C@@]1(O)C[C@H](O[C@H]2C[C@H](N(C)C)[C@H](O[C@H]3C[C@H](O)[C@H](O[C@H]4CCC(=O)[C@H](C)O4)[C@H](C)O3)[C@H](C)O2)c2c(cc3c(c2O)C(=O)c2c(O)cccc2C3=O)[C@@H]1C(=O)OC | 0.296 µM (active)
CC(=O)OC1C(C)OC(Oc2c(-c3ccc(O)cc3)oc3cc(O)cc(O)c3c2=O)C(O)C1OC(C)=O (stereo not given) | 10.5 µM (active)
CCC(CC)[C@H](NC(C)=O)[C@@H]1[C@H](O)[C@@H](C(=O)O)C[C@@H]1N=C(N)N | inactive
NC(=O)NN=Cc1ccc([N+](=O)[O-])o1 | inactive
Cc1nnc(C(C)C)n1C1C[C@H]2CC[C@@H](C1)N2CC[C@H](NC(=O)C1CCC(F)(F)CC1)c1ccccc1 (stereo not given in full) | inactive
CC#CCn1c(N2CCC[C@@H](N)C2)nc2c1c(=O)n(Cc1nc(C)c3ccccc3n1)c(=O)n2C | inactive
CC(C)OC(=O)C(C)(C)Oc1ccc(C(=O)c2ccc(Cl)cc2)cc1 | 18.7 µM (active)
O=C(CCN1CCN(C(=O)OCc2cc(Cl)cc(Cl)c2)CC1)c1ccc2[nH]c(=O)oc2c1 | inactive
O=c1c(-c2ccc(O)cc2)coc2cc(OC3O[C@H](CO)[C@H](O)[C@H](O)[C@H]3O)cc(O)c12 (stereo not given in full) | 16.6 µM (active)
Cn1cc(C=C2C(=O)Nc3cccnc32)c2ccccc21 | inactive
C[N+]1(C)[C@@H]2CC(OC(=O)[C@H](CO)c3ccccc3)C[C@H]1[C@H]1O[C@@H]12 (stereo not given in full) | inactive
Oc1ccc(C2=Cc3ccc(O)cc3OC2)cc1 | 5.9 µM (active)
CN(C)CCC=C1c2ccccc2COc2ccc(CC(=O)O)cc21 | inactive
CC(C)(C)COc1ccc(-n2cc(C(=O)O)cn2)cc1C#N | inactive
O=C(O)[C@H]1O[C@H](Oc2cc3oc(-c4ccccc4)cc(=O)c3c(O)c2O)[C@H](O)[C@@H](O)[C@H]1O | 4.69 µM (active)
O=C(NCc1ccccc1)c1csc(Nc2ccncn2)n1 | 20.9 µM (active)
CCCCCNC(=O)N1CCC(CN(Cc2ccc(Cl)cc2)Cc2ccc([N+](=O)[O-])s2)C1 (stereo not given) | 26.4 µM (active)
CO[C@H]1C[C@@H]2CC[C@@H](C)[C@@](O)(O2)C(=O)C(=O)N2CCCC[C@@H]2C(=O)O[C@H]([C@H](C)C[C@@H]2CC[C@H](OP(C)(C)=O)[C@H](OC)C2)CC(=O)[C@H](C)C=C(C)[C@@H](O)[C@@H](OC)C(=O)[C@H](C)C[C@H](C)C=CC=CC=C1C | inactive

Structure (SMILES) | Potency
CC(C(=O)O)c1ccc(-c2ccccc2)c(F)c1 (stereo not given) | inactive
CC(=O)N(C)C1(c2ccccc2)CCN(CCC[C@]2(c3ccc(Cl)c(Cl)c3)CCCN(C(=O)c3ccccc3)C2)CC1 | 23.5 µM (active)
CC[C@H]1OC(=O)[C@H](C)[C@@H](O[C@H]2C[C@@](C)(OC)[C@@H](O)[C@H](C)O2)[C@H](C)[C@@H](O[C@@H]2O[C@H](C)C[C@H](N(C)C)[C@@H]2O)[C@](C)(O)C[C@@H](C)CN(C)[C@H](C)[C@@H](O)[C@]1(C)O | 18.7 µM (active)
CC(=O)Nc1ccc([C@H](C)C(=O)Nc2ncc(C(C)C)s2)cc1 | 2.64 µM (active)
COC(=O)C1=CO[C@@H](O)[C@@H]2C(CO)=CC[C@@H]12 | 20.9 µM (active)
Cc1ccc([C@@H]2O[C@H](CO)[C@@H](O)[C@H](O)[C@@H]2O)cc1Cc1ccc(-c2ccc(F)cc2)s1 | inactive
COc1cccc(-c2cc(=O)c3ccccc3o2)c1N | inactive
O=C(Nc1c(Cl)cncc1Cl)c1ccc(OC(F)F)c(OCC2CC2)c1 | inactive
O=C1NC(=O)C(=Cc2cccc(C(F)(F)F)c2)S1 | 7.43 µM (active)
CC1(C)CCC[C@@]2(C)[C@@H]1CC[C@@]1(C)OC(=O)C[C@H]21 | 2.09 µM (active)
Clc1ccc(-c2nc3sccn3c2C=NOCc2ccc(Cl)c(Cl)c2)cc1 | inactive
Nc1nc(F)nc2c1ncn2[C@@H]1O[C@H](COP(=O)(O)O)[C@@H](O)[C@H]1O | inactive
Cc1[nH]c(C=C2C(=O)Nc3ccc(S(=O)(=O)Cc4c(Cl)cccc4Cl)cc32)c(C)c1C(=O)N1CCC[C@H]1CN1CCCC1 | 20.9 µM (active)
COc1ccc2cccc(CCNC(C)=O)c2c1 | inactive
O=c1[nH]cnc2c1ncn2[C@H]1CC[C@@H](CO)O1 | inactive
COc1cc(NC(=O)c2ccc(-c3ccc(Cl)cc3)o2)cc(OC)c1 | inactive
C[C@H]1[C@H](NC(=O)C(=NOC(C)(C)C(=O)O)c2csc(N)n2)C(=O)N1S(=O)(=O)O | inactive
CC(C)n1cnc2c(NCCCCCCNC(=O)OC(C)(C)C)nc(NCCO)nc21 | 14.8 µM (active)
O=C(O)c1c(Cl)c(Cl)c(Cl)c(Cl)c1-c1c2cc(I)c(=O)c(I)c-2oc2c(I)c(O)c(I)cc12 | 9.35 µM (active)
CC(C)(C(=O)NCC(F)(F)C(F)(F)F)C(=O)N[C@@H]1C(=O)Nc2ccccc2-c2ccccc21 | inactive
